SMILES strings stand for the structures. Where “and” joins values, the source holds several entries; their conditions need not be identical. Equal values may be shown once. A number with no mark means an inactive call. Calls of active or inactive are those of the source. Unless noted, calls follow the shape of the dose curve; as a rule, active = well fitted curve in the direction sought with a large enough effect in the repeat runs; inconclusive = weak or mixed curves; inactive = flat fitted curve, though single readings scatter.

A short description of test [1]: qHTS assay to test for compound auto fluorescence at 535 nm (green) in HEK293 cells (AID 720680). In general terms: Quantitative high-throughput screening tests each substance at several concentrations.
The nature of test [2]: qHTS assay to test for compound auto fluorescence at 460 nm (blue) in HEK293 cell free culture (AID 720681). In outline: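 Test compounds were pinned into cell-free culture medium (DMEM with 10% FBS) and fluorescence was read directly at Ex/Em 405/460 nm. Signals were expressed as fluorescence equivalents of triamterene, with DMSO vehicle as control.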
Test [3] is described as follows: qHTS assay to test for compound auto fluorescence at 535 nm (green) in HEK293 cell free culture (AID 720682). In outline: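 Compounds were pin-transferred into cell-free DMEM with 10% FBS, and green fluorescence was read at excitation 485 nm and emission 535 nm. Intensities were expressed as fluorescein-equivalent values.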
Test [4] can be described thus: qHTS assay to test for compound auto fluorescence at 460 nm (blue) in HepG2 cell free culture (AID 720685). In outline:
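Cell-free plates of MEM plus 10% FBS received 23 nL compound or DMSO vehicle; blue-channel (405/460 nm) intensity scored against triamterene as reference fluorophore.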

Test [5] is described as follows: qHTS assay to test for compound auto fluorescence at 535 nm (green) in HepG2 cell free culture (AID 720686). Also: potency is read from the fitted curve at half-maximal effect.
Test [6] in a line: qHTS assay to test for compound auto fluorescence at 460 nm (blue) in HepG2 cells (AID 720687). Also: potency is read from the fitted curve at half-maximal effect. In outline: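 Cells (2,000/well in MEM with 10% FBS) attached overnight at 37 C, then were exposed to compound or DMSO for 1 hr at 37 C, 5% CO2. Fluorescence read at Ex/Em 405/460 nm, expressed as triamterene-equivalent signal.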
For test [7], the target named is Glucocorticoid receptor (Homo sapiens) (UniProt P04150). The test is described as follows: qHTS assay to identify small molecule agonists of the glucocorticoid receptor (GR) signaling pathway (AID 720691; active = well fitted activation curve with a large enough effect in the signal ratio in the repeat runs, not every such curve was filed as active; inconclusive = weak or mixed curves, or effect the other way; inactive = no such curve, though single readings can be large or run the other way; the % refers to the signal ratio; also: potency is read from the fitted curve at half-maximal effect). Conditions: GR-bla HeLa, beta-lactamase reporter ratio, 18 h; activation: at 62.4 µM (top of the series). The procedure, abridged:
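Cells: GR-bla HeLa, endogenous GR with stably integrated GRE-beta-lactamase reporter. Treatment 18 h, 37 C, compounds delivered in DMSO. Detection via LiveBLAzer B/G FRET substrate, 2 h RT, fluorescence intensity.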

Test [8] is described as follows: qHTS assay to test for compound auto fluorescence at 590 nm (red) in HEK293 cell free culture (AID 720683). The procedure, abridged: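 Tox21 10K library compounds were pinned into cell-free DMEM with 10% FBS and fluorescence was read at excitation 540 nm. Activity is expressed as Rose Bengal sodium equivalency.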
The nature of test [9]: qHTS assay to test for compound auto fluorescence at 590 nm (red) in HepG2 cell free culture (AID 720684). In outline:
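Ex 540 / Em 590 nm read of compound in cell-free MEM (10% FBS). Rose Bengal sodium reference.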

In test [10] the target is Glucocorticoid receptor (Homo sapiens) (UniProt P04150). The test is described as follows: qHTS assay to identify small molecule antagonists of the glucocorticoid receptor (GR) signaling pathway (AID 720692; active = well fitted inhibition curve with a large enough effect in the signal ratio in the repeat runs, not every such curve was filed as active; inconclusive = weak or mixed curves, or effect the other way; inactive = no such curve, though single readings can be large or run the other way; the % refers to the signal ratio; also: potency is read from the fitted curve at half-maximal effect). In outline:
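Quantitative HTS in antagonist format: HeLa cells expressing endogenous GR and a stably integrated GRE-bla reporter, stimulated with 5 nM dexamethasone (final) alongside test compounds for 18 h.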
% is scaled to controls: 0 for no effect and ±100 for the full control effect; tags tell the direction and shape of the fitted curve or compound fluorescence and quenching.

Glucocorticoid receptor (Homo sapiens), sequence (P04150 whole entry, looked up): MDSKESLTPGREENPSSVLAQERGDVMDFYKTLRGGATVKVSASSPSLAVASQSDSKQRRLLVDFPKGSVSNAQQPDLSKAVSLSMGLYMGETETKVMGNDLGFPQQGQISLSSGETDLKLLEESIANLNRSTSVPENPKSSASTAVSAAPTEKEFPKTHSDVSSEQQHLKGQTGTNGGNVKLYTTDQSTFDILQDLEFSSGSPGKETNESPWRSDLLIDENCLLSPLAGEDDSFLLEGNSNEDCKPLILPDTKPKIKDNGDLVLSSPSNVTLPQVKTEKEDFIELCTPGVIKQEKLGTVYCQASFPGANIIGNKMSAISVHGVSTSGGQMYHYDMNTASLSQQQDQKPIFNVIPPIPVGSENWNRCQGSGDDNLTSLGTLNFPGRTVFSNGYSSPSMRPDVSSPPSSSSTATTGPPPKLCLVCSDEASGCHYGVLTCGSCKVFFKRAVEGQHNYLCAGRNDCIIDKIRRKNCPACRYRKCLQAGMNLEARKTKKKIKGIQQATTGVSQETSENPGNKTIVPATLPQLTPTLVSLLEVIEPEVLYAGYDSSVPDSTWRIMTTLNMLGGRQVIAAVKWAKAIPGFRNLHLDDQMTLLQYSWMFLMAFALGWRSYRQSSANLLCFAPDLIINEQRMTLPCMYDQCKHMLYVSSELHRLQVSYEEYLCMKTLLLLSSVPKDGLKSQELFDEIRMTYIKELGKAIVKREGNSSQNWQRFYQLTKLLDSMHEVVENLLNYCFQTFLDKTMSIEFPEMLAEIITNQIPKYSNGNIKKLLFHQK

For the compound `COc1cccc2c1C(=O)c1c(O)c3c(c(O)c1C2=O)C[C@@](O)(C(=O)CO)C[C@@H]3O[C@H]1C[C@H](N)[C@H](O[C@@H]2CCCCO2)[C@H](C)O1`, the outcome in [1] and in test [3] was inactive. For the same compound, the Potency result in [2], in [4], in [5] and in [6] was “inactive” throughout. The Potency in test [7] was 3.01 µM (active).
On to `CN(C/C=C/C#CC(C)(C)C)Cc1cccc2ccccc12`, for which the compound was called inactive in [1] and in [3]. Moreover, the Potency entry in [2], in test [8], in [9], in test [4], in [5] and in test [6] was “inactive” each time. Besides, the Potency entry in [7] and in [10] was “inactive” each time.
With `CN1CCC(Nc2ncc3ncnc(Nc4ccc(F)c(Cl)c4)c3n2)CC1`, the compound was called inactive in [3]. Further, the Potency result in test [8], in test [9] and in test [5] was “inactive” throughout. In test [6], the Potency is 12.6 µM [fluorescent] (active).
On to `CC(C)OC(=O)c1cc2c(OCC(O)CNC(C)(C)C)cccc2[nH]1` (stereo not drawn), for which the Potency result in test [2], in [8], in test [9], in test [4], in test [5] and in test [6] was “inactive” each time. In addition, the Potency entry in [7] and in [10] was “inactive” throughout. Besides, the compound was called inactive in test [3].
Consider `CCCN(CCC)C(=O)C(CCC(=O)OCCCN1CCN(CCOC(=O)Cc2c(C)n(C(=O)c3ccc(Cl)cc3)c3ccc(OC)cc23)CC1)NC(=O)c1ccccc1` (stereo not drawn), for which the Potency result in [2], in test [8], in test [9], in test [4], in [5] and in test [6] was “inactive” in each case. Further, the result in test [3] was inactive.
Regarding `CC(C)(C)NC(=O)[C@@H]1C[C@@H]2CCCC[C@@H]2CN1C[C@@H](O)[C@H](Cc1ccccc1)NC(=O)[C@H](CC(N)=O)NC(=O)c1ccc2ccccc2n1`, the Potency result in test [2], in test [8], in [9], in test [4], in test [5] and in [6] was “inactive” each time. In addition, the compound was classed as inactive in [3].
For `CCCCCCCCS(=O)C(C)Cc1ccc2c(c1)OCO2` (stereo not drawn), the Potency entry in test [2], in test [8], in test [9], in test [4], in test [5] and in test [6] was “inactive” each time. Moreover, the Potency result in [7] was “inactive”. Moreover, in [3], the result was inactive.
For the compound `C[C@]12CCC(=O)C=C1CC[C@@H]1[C@@H]2[C@@H](O)C[C@@]2(C)[C@H]1CC[C@]2(O)C(=O)COC(=O)CCC(=O)O`, the Potency result in [2], in test [8], in test [9], in test [4], in [5] and in [6] was “inactive” each time. For the same compound, in [3], the outcome was inactive. Further, the Potency in test [7] is 0.848 µM [inconclusive] (active).
On to `NNc1nc(-c2ccc(N)cc2)cs1`, for which the Potency result in test [2], in test [8], in [9], in [4], in test [5] and in test [6] was “inactive” in each case. Moreover, in test [3], the compound was classed as inactive.
On to `O=C(Oc1ccccc1)c1ccccc1C(=O)Oc1ccccc1`, for which the Potency result in test [2], in test [8], in test [9], in test [4], in [5] and in [6] was “inactive” in each case. For the same compound, the Potency entry in test [7] and in test [10] was “inactive” throughout. For the same compound, the compound was classed as inactive in test [3].
With `CCCCCCCCCCCCCCCC[N+](C)(C)CCN(Cc1ccc(OC)cc1)c1ncccn1`, the fluorescence, % of fluorescent control in test [2] was -0.0676% [at 18.6 µM]; in [8], -0.016% [at 18.6 µM]; in test [4], -0.0338% [at 18.6 µM]; in test [6], 0.0553% [at 18.6 µM]. The activity change in test [3] was -0.0015% [at 18.6 µM]. Further, the fluorescence, % of Rose Bengal in test [9] is 0.665% [at 18.6 µM]. The fluorescence, % of fluorescein control in test [5] was -0.0114% [at 18.6 µM]. Besides, the Potency entry in test [7] and in [10] was “inactive” in each case.
For `CCc1cc(Cc2cc(CC)cc(C(C)(C)C)c2O)c(O)c(C(C)(C)C)c1`, the Potency result in [2], in [8], in [9], in test [4], in test [5] and in test [6] was “inactive” each time. Besides, in [3], the compound was called inactive.
For the compound `O=C1Cc2cc(CCN3CCN(c4nsc5ccccc45)CC3)c(Cl)cc2N1`, the Potency entry in test [2], in test [8], in [9], in test [4], in test [5] and in test [6] was “inactive” in each case. Also, the Potency result in [10] is “inactive”. The call in test [3] was inactive. Further, in [7], the Potency was 21.3 µM (active).
Turning to `C[C@H](CCC(=O)O)[C@H]1CC[C@H]2[C@@H]3CC[C@@H]4C[C@H](O)CC[C@]4(C)[C@H]3CC[C@]12C`, the Potency result in test [2], in [8], in [9], in test [4], in test [5] and in test [6] was “inactive” in each case. Further, in [7], the Potency result is “inactive”. For the same compound, the call in test [3] was inactive. In addition, the Potency in [10] was 19.4 µM (active) and 43.6 µM (active).
As for `S=c1[nH]c2ccccc2s1`, the Potency result in test [2], in test [8], in test [9], in test [4], in test [5] and in [6] was “inactive” in each case. For the same compound, the Potency entry in test [7] and in [10] was “inactive” in each case. For the same compound, in test [3], the result was inactive.
Take `CCCC(=O)OC[C@@H](OC(=O)CCC)[C@@H](OC(=O)CCC)[C@H](Cn1c2nc(=O)[nH]c(=O)c-2nc2cc(C)c(C)cc21)OC(=O)CCC`: the Potency entry in test [2], in test [8], in [9], in test [4] and in test [6] was “inactive” each time. Besides, the Potency in test [5] was 8.91 µM [fluorescent] (active).
For the compound `C[n+]1cc2c3c(ccc2c2ccc4cc5c(cc4c21)OCO5)OCO3`, the Potency result in test [2], in test [8], in test [9], in test [4], in [5] and in test [6] was “inactive” in each case. Further, in test [3], the result was inactive.
With `CCOC(=O)/C=C(C)/C=C/C=C(C)/C=C/c1c(C)cc(OC)c(C)c1C`, the Potency entry in [2], in [8], in test [9], in test [4], in test [5] and in test [6] was “inactive” in each case. The Potency result in test [10] was “inactive”. In addition, the compound was called inactive in [3].
Turning to `CC(NN)c1ccccc1` (stereo not drawn), the Potency entry in [2], in test [8], in test [9], in [4], in test [5] and in test [6] was “inactive” in each case. Also, the Potency entry in [7] and in test [10] was “inactive” each time. Moreover, the result in test [3] was inactive.
In the case of `N#CSc1ccc(N)c([N+](=O)[O-])c1`, the Potency entry in [2], in [8], in test [9], in test [4], in [5] and in [6] was “inactive” in each case. The Potency result in test [7] was “inactive”. In test [3], the compound was called inactive.

These data come from PubChem BioAssay (Tox21).
